# Test results published in PubChem BioAssay (NCATS).
# Results filed as inconclusive are left out. Values without a mark were called inactive. Active and inactive are the calls of the source. Unless noted, calls come from the whole dose curve.
# Test system: not listed separately
# Assay: qHTS for Inhibitors of the Functional Ribonucleoprotein Complex (vRNP) of Lymphocytic Choriomeningitis Arenaviruses (LCMV): Viability assay - alamar blue signal for LCMV Primary Screen (AID 1347085; calls by dose curve; tested in HEK293 reporter line; note: nearly all actives have a fitted effect of over 80% in size)
# Details: alamar blue viability counter-screen, LCMV vRNP screen cells; series mostly up to 57.5 µM; activity change, negative = lower viability: at the top concentration
# % is set by controls: 0 for no effect and ±100 for the full control effect.
SMILES,Potency,"activity change, negative = lower viability [%]"
NCCCCCC(=O)O,inactive,
CC(C)(C(=O)c1cccnc1)c1cccnc1,,1.4
CCC1(C)CC(=O)NC1=O (configuration not stated),inactive,
COc1ccc(C2C(=O)c3ccccc3C2=O)cc1,,13.3

# Biological target: Nucleoprotein (Lymphocytic choriomeningitis virus (strain Armstrong)) (UniProt P09992)
# Sequence (P09992 whole entry, looked up): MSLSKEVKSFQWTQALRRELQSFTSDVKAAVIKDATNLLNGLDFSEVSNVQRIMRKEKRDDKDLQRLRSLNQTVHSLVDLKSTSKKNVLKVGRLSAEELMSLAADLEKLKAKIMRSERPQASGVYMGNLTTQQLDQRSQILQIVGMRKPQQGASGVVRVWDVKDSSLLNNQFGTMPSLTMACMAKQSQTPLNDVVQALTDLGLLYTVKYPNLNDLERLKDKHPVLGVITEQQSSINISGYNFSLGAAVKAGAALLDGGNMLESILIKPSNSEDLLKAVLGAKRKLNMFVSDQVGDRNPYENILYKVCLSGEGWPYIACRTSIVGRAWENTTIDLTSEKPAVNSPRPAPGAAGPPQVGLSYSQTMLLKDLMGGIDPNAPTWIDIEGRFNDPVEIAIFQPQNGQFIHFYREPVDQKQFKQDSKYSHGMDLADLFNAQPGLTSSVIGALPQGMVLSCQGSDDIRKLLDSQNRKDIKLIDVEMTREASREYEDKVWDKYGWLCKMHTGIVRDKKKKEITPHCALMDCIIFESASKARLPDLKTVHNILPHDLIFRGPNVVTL
# Assay: qHTS for Inhibitors of the Functional Ribonucleoprotein Complex (vRNP) of Lymphocytic Choriomeningitis Arenaviruses (LCMV): LCMV Primary Screen - GLuc reporter signal (AID 1347086); note: nearly all actives have a fitted effect of over 70% in size
# Details: LCMV minigenome vRNP cell assay, Gaussia luciferase reporter; series mostly up to 57.5 µM; activity change, negative = inhibition: at the top concentration
SMILES,"activity change, negative = inhibition",Potency
O=C(OCCN1CCOCC1)c1cccnc1Nc1cccc(C(F)(F)F)c1,-9.25%,
O=C(O)/C=C\C(=O)O,-4.42%,
CC(N=C(NC#N)Nc1ccncc1)C(C)(C)C (configuration not stated),,inactive
C[N+]1(C)[C@@H]2CC(OC(=O)[C@H](CO)c3ccccc3)C[C@H]1[C@@H]1O[C@@H]12 (some centres not stated),20.1%,
COc1ccc(O)cc1,,inactive
O=C1OC(CN2CCOCC2)CN1/N=C/c1ccc([N+](=O)[O-])o1 (configuration not stated),-18.6%,
COc1cc(C)c(Cc2cnc(N)nc2N)cc1OC,11.3%,
CC(=O)Nc1ccc(C(=O)O)cc1,,inactive
CC(CSC(=O)c1ccccc1)C(=O)N1C[C@@H](Sc2ccccc2)C[C@H]1C(=O)O (some centres not stated),10.6% [at 24.7 µM],
NC(=O)NS(=O)(=O)c1ccc(Cl)cc1,12.4%,
OCCN1CCN(CC/C=C2/c3ccccc3Sc3ccc(C(F)(F)F)cc32)CC1,-0.0816%,
CN(C)C(=O)Oc1ccc[n+](C)c1,,inactive
CCCNC(C)C(=O)Nc1ccccc1C (configuration not stated),,inactive
O=[N+]([O-])c1cncn1CCN1CCOCC1,16.4%,
Cc1cc(OI)c(C(C)C)cc1-c1cc(C(C)C)c(OI)cc1C,1.41%,
CC(=O)O[C@]1(C(C)=O)CC[C@H]2[C@@H]3C[C@H](C)C4=CC(=O)CC[C@]4(C)[C@H]3CC[C@@]21C,27.3%,
CC(=O)CC(c1ccccc1)c1c(O)c2ccccc2oc1=O (configuration not stated),,inactive
O=C1CCCc2c(O)cccc21,8.91%,
